Results on 38 molecules are retold here after PubChem BioAssay (Tox21).

The structures appear in SMILES notation. Results filed as inconclusive are left out. Where a call stands in place of a potency, no number is given. A number with no mark means an inactive call. Active and inactive are the calls of the source. Unless noted, the call rests on the fitted dose curve.

The first test can be described thus: qHTS assay to identify small molecule agonists of the vitamin D receptor (VDR) signaling pathway - cell viability counter screen (AID 743224; active means well fitted cell-killing curve with a large enough effect in the repeat runs; further: nearly all actives have a fitted effect of over 50% in size). As to conditions: VDR-bla HEK293T viability, CellTiter-Glo luminescence, 16 h; series mostly up to 62.6 µM; activity change, negative = cytotoxicity: at the top concentration. The essentials: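 Here cell health was gauged by luminescent ATP detection (CellTiter-Glo, 30 min RT) in VDR-bla cells that had been incubated with test compounds for 16 h at 37C and 5% CO2.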
In general terms: Quantitative high-throughput screening tests each substance at several concentrations.
As to `COCN(COC)c1nc(N(COC)COC)nc(N(COC)COC)n1`, the Potency result is “inactive”.

As to `CC(=O)CC(=O)N(C)C`, the Potency entry was “inactive”.

Take `Cc1cc(C)c(O)c(C)c1`: the Potency result is “inactive”.

On to `Cc1ccc([N+](=O)[O-])cc1N`, for which the Potency entry is “inactive”.

For `CC(=O)OC[C@H]1O[C@@](COC(C)=O)(O[C@H]2O[C@H](COC(C)=O)[C@@H](OC(C)=O)[C@H](OC(C)=O)[C@H]2OC(C)=O)[C@@H](OC(C)=O)[C@@H]1OC(C)=O`, the Potency result was “inactive”.

On to `Oc1ccc(Cc2ccccc2O)cc1`, for which the Potency result is “inactive”.

Regarding `CC(O)CNCC(C)O` (centres undefined), the Potency result was “inactive”.

Regarding `Cc1ccccc1C=O`, the Potency entry was “inactive”.

With `Cc1ccc(C)c(S(=O)(=O)O)c1`, the Potency entry is “inactive”.

For the molecule `NC(=O)NC(N)=O`, the “activity change, negative = cytotoxicity” value is 9.74% [at 81.1 µM].

For `CCCN(CCC)C(=O)SCC`, the Potency result was “inactive”.

With `Cc1cc(CC(=O)O)n(C)c1C(=O)c1ccc(Cl)cc1`, the Potency result is “inactive”.

For `CC/C(C)=N/O`, the Potency entry was “inactive”.

With `O=C(O)Cc1c[nH]c2ccccc12`, the Potency entry is “inactive”.

As to `OCCOCCOCCOCCOCCO`, the Potency entry was “inactive”.

Take `Cc1ccc(C(C)C)cc1`: the Potency entry was “inactive”.

Consider `CC(C)=CCC/C(C)=C/C=O`, for which the Potency result was “inactive”.

Regarding `CC(=O)OC/C=C(\C)CCC=C(C)C`, the Potency result was “inactive”.

For `O=C(c1ccccc1)c1ccc(O)c(O)c1O`, the Potency entry is “inactive”.

`CCCCC(=O)O`: the Potency entry was “inactive”.

Consider `C=C1C[C@]23C[C@@]1(O)CC[C@H]2[C@@]12C=C[C@H](O)[C@@](C)(C(=O)O1)[C@H]2[C@@H]3C(=O)O`, for which the Potency entry is “inactive”.

For `CC(=O)C(C)C`, the Potency entry was “inactive”.

For `CO[Si](CCCNCCN)(OC)OC`, the “activity change, negative = cytotoxicity” value was -21.4% [at 81.1 µM].

For the molecule `CCn1cc(C(=O)O)c(=O)c2cc3c(cc21)OCO3`, the Potency result was “inactive”.

In the case of `CC(C)c1ccc(C(C)C)cc1`, the “activity change, negative = cytotoxicity” value is -0.947% [at 81.1 µM].

With `CCCOCC(C)O` (centres undefined), the Potency result was “inactive”.

For the molecule `CCCCCCCC(=O)O`, the Potency entry is “inactive”.

For the molecule `C=C(C)CC(C)(C)C`, the Potency result is “inactive”.

Regarding `Nc1cccc(N)n1`, the Potency entry was “inactive”.

`NC(N)=S`: the Potency result was “inactive”.

`Cc1ccc(Cl)cc1`: the Potency result is “inactive”.

In the case of `OCc1ccc(Cl)cc1Cl`, the Potency result was “inactive”.

With `CCOC(=O)c1ccc(O)cc1`, the Potency entry was “inactive”.

With `CCOC(=O)CC(=O)OCC`, the Potency result was “inactive”.

For `OCC(O)CS` (centres undefined), the Potency result was “inactive”.

Turning to `OCC(CO)(CO)CO`, the Potency result is “inactive”.

The nature of the next test: qHTS assay to identify small molecule agonists of the NFkB signaling pathway - cell viability counter screen (AID 1159515). Further: nearly all actives have a fitted effect of over 55% in size. To be noted: NFkB-bla ME-180 viability, CellTiter-Glo luminescence, 5 h; series mostly up to 61 µM; activity, negative = cytotoxic: at the top concentration. The method in brief:
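5 hr compound treatment of NFkB-bla ME-180 cells (2,000/well, seeded overnight beforehand), followed by reporter substrate for 1.5 hr. CellTiter-Glo added afterward; luminescence after 30 min RT.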
As to `COCN(COC)c1nc(N(COC)COC)nc(N(COC)COC)n1`, the Potency result was “inactive”.

For `CC(=O)CC(=O)N(C)C`, the Potency entry is “inactive”.

`Cc1cc(C)c(O)c(C)c1`: the Potency entry is “inactive”.

For the molecule `Cc1ccc([N+](=O)[O-])cc1N`, the Potency entry was “inactive”.

Take `CC(=O)OC[C@H]1O[C@@](COC(C)=O)(O[C@H]2O[C@H](COC(C)=O)[C@@H](OC(C)=O)[C@H](OC(C)=O)[C@H]2OC(C)=O)[C@@H](OC(C)=O)[C@@H]1OC(C)=O`: the Potency result is “inactive”.

As for `Oc1ccc(Cc2ccccc2O)cc1`, the Potency result is “inactive”.

As for `CC(O)CNCC(C)O` (centres undefined), the Potency entry is “inactive”.

`Cc1ccccc1C=O`: the Potency result was “inactive”.

Turning to `Cc1ccc(C)c(S(=O)(=O)O)c1`, the Potency result was “inactive”.

On to `NC(=O)NC(N)=O`, for which the Potency result is “inactive”.

`NC(=O)c1ncn([C@@H]2O[C@H](CO)[C@@H](O)[C@H]2O)n1`: the Potency result is “inactive”.

`CCCN(CCC)C(=O)SCC`: the Potency entry is “inactive”.

Take `Cc1cc(CC(=O)O)n(C)c1C(=O)c1ccc(Cl)cc1`: the Potency result was “inactive”.

Regarding `CC/C(C)=N/O`, the Potency entry was “inactive”.

For `O=C(O)Cc1c[nH]c2ccccc12`, the Potency result was “inactive”.

On to `OCCOCCOCCOCCOCCO`, for which the Potency entry was “inactive”.

On to `Cc1ccc(C(C)C)cc1`, for which the Potency result is “inactive”.

Take `CC(C)=CCC/C(C)=C/C=O`: the Potency result was “inactive”.

Regarding `CC(=O)OC/C=C(\C)CCC=C(C)C`, the Potency result was “inactive”.

Take `CCN(CC)CCNC(=O)c1ccc(N)cc1`: the Potency entry was “inactive”.

Take `O=C(c1ccccc1)c1ccc(O)c(O)c1O`: the Potency result was “inactive”.

Consider `CCCCC(=O)O`, for which the Potency entry is “inactive”.

With `C=C1C[C@]23C[C@@]1(O)CC[C@H]2[C@@]12C=C[C@H](O)[C@@](C)(C(=O)O1)[C@H]2[C@@H]3C(=O)O`, the Potency result was “inactive”.

As to `CC(=O)C(C)C`, the Potency entry was “inactive”.

As to `CO[Si](CCCNCCN)(OC)OC`, the Potency entry was “inactive”.

Regarding `CCn1cc(C(=O)O)c(=O)c2cc3c(cc21)OCO3`, the Potency entry is “inactive”.

`CC(C)c1ccc(C(C)C)cc1`: the Potency entry is “inactive”.

`CCCOCC(C)O` (centres undefined): the Potency result is “inactive”.

As to `CCCCCCCC(=O)O`, the Potency entry is “inactive”.

Turning to `C=C(C)CC(C)(C)C`, the Potency result is “inactive”.

Regarding `Nc1cccc(N)n1`, the Potency result is “inactive”.

As for `NC(N)=S`, the Potency result was “inactive”.

Take `Cc1ccc(Cl)cc1`: the Potency entry was “inactive”.

Regarding `OCc1ccc(Cl)cc1Cl`, the Potency result was “inactive”.

Consider `CCOC(=O)c1ccc(O)cc1`, for which the Potency result was “inactive”.

Take `CCOC(=O)CC(=O)OCC`: the Potency result is “inactive”.

Regarding `OCC(O)CS` (centres undefined), the Potency result was “inactive”.

`OCC(CO)(CO)CO`: the Potency result was “inactive”.
